Measured values: the supplement of paper PMC3334620
In all, about 33,000 sequences were measured (“E-score (-0.5 to 0.5)”: median about -0.0059, highest 2% from about 0.26 on). This is one part of a sample in which the highest values are shown more often than they occur.

Target: T1, Cin5 (UniProt P40917)
T1 sequence: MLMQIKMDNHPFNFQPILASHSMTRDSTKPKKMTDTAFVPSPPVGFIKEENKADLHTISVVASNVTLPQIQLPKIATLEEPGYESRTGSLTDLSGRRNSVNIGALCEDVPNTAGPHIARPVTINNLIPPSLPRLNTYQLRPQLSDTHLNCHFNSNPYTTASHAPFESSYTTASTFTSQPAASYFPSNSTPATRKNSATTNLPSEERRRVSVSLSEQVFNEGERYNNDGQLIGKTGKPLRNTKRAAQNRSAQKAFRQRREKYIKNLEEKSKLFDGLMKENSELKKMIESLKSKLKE
Test: PBM E-score (8-mer binding enrichment) (E-score (-0.5 to 0.5)); higher = stronger / more preferred TF binding
Settings: protein concentration: 100 nM; construct: GST-full length
Method in brief: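 PURExpress in vitro transcription/translation supplied GST-tagged yeast transcription factors, either full-length or DNA-binding domain. Applied at about 100-200 nM to universal all-10-mer Agilent arrays double-stranded by primer extension, the bound protein was detected with fluorescent anti-GST. E-scores, modified Wilcoxon-Mann-Whitney statistics, were given by the Universal PBM Analysis Suite to ungapped eight-base words pooled with their reverse complements after masliner normalisation.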

Sequence | PBM E-score
CGAACGCG | 0.00852
CATGGGGA | -0.0804
AACGCACT | -0.037
AGCAGCAG | -0.0447
CCGCGCGC | 0.0301
CGATATGA | 0.0193
CCGCGCGA | 0.186
TCAATCAA | 0.173
CGTCCTCC | -0.139
ATACATAG | 0.159
CAATTATG | 0.141
ACATAAAT | 0.28
ATTTGTAG | 0.136
CCACCGTA | -0.049
ATCCCTAA | -0.19
GGAGGATA | -0.0068
ACAACCGT | -0.172
AAAAGAAT | 0.257
GACTAGAC | -0.179
GTAACGCA | 0.0946
ATGTTTTC | 0.121
AGATACAT | 0.171
TACTGAAA | 0.267
CCTAATAC | 0.113
TGAACAAA | 0.217
TGTATAAA | 0.114

Sequence | PBM E-score
CGCATCGC | -0.195
AATTATCT | 0.331
CACATAAC | -0.00529
AAGTCTAA | -0.0864
ATTAGTCG | 0.193
CATTGCTC | -0.157
AACAAATT | 0.274
AACAGTCA | -0.041
ATGGAATA | 0.322
CAAATGAA | -0.0217
CTTTGGTA | -0.205
ACTAGCAA | 0.00926
GAGGCGAC | -0.213
AGGCCAGA | -0.0898
ATTACATA | 0.355
CTAAATAA | 0.0261
GAACTCAC | -0.014
AGCTTCCT | 0.00798
CTACGAAA | -0.0568
ATGTTGTA | 0.263
CGTAGTCA | -0.015
ATCGACAT | 0.0947
TAATCCAA | 0.283
ATCTCGCA | 0.00313
ACCTATAA | -0.0275
CTTTCGCC | -0.0892

Sequence | PBM E-score
AAACATGC | 0.0556
AAAGATAG | -0.0374
CATGATTA | 0.321
ACCAATTG | -0.0132
CATGCACA | 0.156
TAACATGA | 0.071
AAATATTT | 0.141
ATTTCGAA | 0.188
TATAAATA | 0.283
AACTGTCT | 0.0125
GAGCCACC | -0.354
ATTCTTAG | -0.0605
AAATAATC | 0.17
ACTTTTAC | 0.273
CACGTAAC | 0.0354
AAGCCAAT | 0.122
AATTAATG | 0.221
ACAAATTA | 0.269
CTGATTAA | 0.108
CCATTACA | 0.223
GAACTCCA | 0.0209
ATTATCCC | 0.151
ATTGGGGA | 0.00734
CACGCGAA | -0.0826
CCTCAATA | -0.0429
GAATCCAA | 0.0873

Sequence | PBM E-score
GGGGATTA | 0.253
GACGTCAC | 0.00326
CTTAGTGA | 0.0718
AACTAATA | 0.378
ACAATACT | 0.237
ATGTATCG | 0.232
ATATCATA | 0.288
CCCTATTA | -0.0143
AGTGCTTA | 0.199
CTATATAA | 0.0999
GTGGAGGA | -0.0744
CAATAAGG | -0.0974
CCGCTTAC | 0.334
AAATTAGG | 0.102
GTAAGCAA | 0.419
AGATCTGA | 0.0167
AATAATTC | 0.261
AGCTGCCG | -0.0554
ATGATAAT | 0.272
GAGAACAA | 0.269
ACTAAACA | 0.258
GGGTAATA | 0.122
GTTAACAA | 0.17
AGGCTTAG | 0.0724
GTCACGCA | 0.0339
AGTTTTTG | 0.107

Sequence | PBM E-score
CCTATTAA | 0.111
GATTACAC | 0.233
CCTACCAC | -0.224
AATGTAAG | 0.319
AGGTATCC | 0.0225
ATAACGTA | 0.313
ACAACATC | 0.0575
AGAACTTC | -0.217
AAGGTCGA | 0.146
ACTATCTA | 0.148
GCCTTACA | -0.253
AAGTAATG | 0.184
ATAATTAG | 0.241
AAAGTGAA | 0.258
ACGGAAAA | 0.161
GGAATCCA | 0.0132
TGGGGTAA | 0.0776
CAGCTTAC | 0.312
AACTATAA | 0.195
CTTACACA | 0.259
AGGCTAAT | 0.0863
ATGGACGC | -0.0507
ATCTCGCG | 0.266
GTACGTAC | -0.00455
GTTATAGA | -0.0531
CTATCAAA | 0.199

Sequence | PBM E-score
GGTCCTAA | -0.143
CTTACATC | 0.213
CTTTTGTA | 0.205
ATTACGAA | 0.295
GGTAATCA | 0.289
ACTCGTGG | -0.041
GTATATAA | 0.222
ATTTGATA | 0.319
ATCGAGTC | 0.0696
CAAGCAGA | 0.0983
CTCCCTTC | -0.312
ATAATCAG | 0.285
AATGGCAT | 0.32
CCTAATCG | 0.155
ATTAACTA | 0.272
ACAGTAGG | -0.00703
AAACATGT | 0.261
AGTGCCCA | 0.0274
CTTAAACC | -0.192
CATAATTC | 0.138
AAAAATTG | -0.0306
CTAGTCAG | -0.0157
TATATTAA | 0.287
ATCGACTG | 0.101
GCGATTAC | 0.264
CCCATTCA | 0.214

Sequence | PBM E-score
AGGCTATA | -0.161
AACAAGTT | 0.0368
ATTGTCTC | -0.017
ATACTACC | -0.0132
GAAGATTA | 0.197
AGTATTAT | 0.0851
AGGTTAGC | -0.199
CCCCTCAG | -0.211
GTGCCAAC | -0.0934
ATTTGATC | 0.0618
AGAGTTAA | 0.0368
TAATGATA | 0.298
GACGTAAA | 0.103
ATGACGTA | 0.338
CGGGATTC | 0.0661
CTATTCCA | 0.215
GATAAATA | 0.245
ATCTATTA | 0.321
ACCACAAG | -0.117
ATCAGTGG | 0.0229
